Data as given in PubChem BioAssay (EPA / NIEHS).
The source made the active and inactive calls. The calls were made as follows: active = hit-call score of the fitted dose curve at least 0.9, where 1 is the maximum; inactive = score below 0.9.

Key:
[1] = CEETOX_H295R_ANDR: CeeTox H295R High-throughput Steroidogenesis Assay for Androstenedione (ANDR) (AID 2283436); conditions: actives raise or lower the signal;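 also: human H295R adrenal cells exposed for 48 h with androstenedione measured in medium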
Summary of the method: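 Read-out is androstenedione secreted into medium, measured by tandem mass spectrometry after liquid-liquid extraction. Cells were H295R, dosed for 48 h per modified OECD 456; activity fitted in both directions relative to DMSO.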

[2] = CEETOX_H295R_CORTISOL: CeeTox H295R High-throughput Steroidogenesis Assay for Cortisol (AID 2283438); conditions: actives raise or lower the signal;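 also: cortisol secreted into medium quantified by LC-MS/MS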
Summary of the method: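 Human adrenocortical H295R cells (passage ≤10) received test chemicals for 48 h after forskolin priming. Secreted cortisol was measured by LC-MS/MS.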

[3] = CEETOX_H295R_DOC: CeeTox H295R High-throughput Steroidogenesis Assay for DOC (AID 2283439); conditions: actives raise or lower the signal
Summary of the method: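 Secreted DOC was quantified from H295R media by HPLC-MS/MS after 48 h chemical exposure following 48 h forskolin (10 uM) prestimulation. Values were fitted in both directions relative to DMSO, the negative control and baseline.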

[4] = CEETOX_H295R_ESTRADIOL: CeeTox H295R High-throughput Steroidogenesis Assay for Estradiol (AID 2283440); conditions: actives raise or lower the signal;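 also: estradiol secreted into medium quantified by LC-MS/MS after dansyl derivatisation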
Summary of the method: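 H295R, 48 h forskolin (10 uM) prestim → 48 h compound, 0.1% DMSO final. Estradiol in medium: MTBE extraction, dansyl chloride derivatization, LC-MS/MS. Fit bidirectional vs DMSO baseline; MTT viability in same wells.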

[5] = CEETOX_H295R_ESTRONE: CeeTox H295R High-throughput Steroidogenesis Assay for Estrone (AID 2283441); conditions: actives raise or lower the signal;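 also: estrone secreted into medium measured by LC-MS/MS after dansyl derivatization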;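 as to AC50: human adrenal H295R cells prestimulated with forskolin for two days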
Summary of the method: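 H295R cells; 48 h forskolin (10 uM) prestimulation; 48 h compound exposure, 0.1% DMSO final. Medium estrone: MTBE extraction, dansyl derivatization, HPLC-MS/MS. Bidirectional fit vs DMSO.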

[6] = CEETOX_H295R_PROG: CeeTox H295R High-throughput Steroidogenesis Assay for Progesterone (PROG) (AID 2283442); conditions: actives raise or lower the signal;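 as to AC50: human H295R adrenal cells primed with 10 µM forskolin before dosing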
Summary of the method: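 Progesterone read-out: HPLC-MS/MS on MTBE extracts of conditioned medium after 48 h chemical exposure of forskolin-primed (10 uM, 48 h) H295R cells. Gain or loss of signal was fitted relative to DMSO baseline.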

[7] = read-out: Tumor necrosis factor receptor superfamily member 6 (Homo sapiens) (UniProt P25445); assay: LTEA_HepaRG_FAS: Life Technologies and Expression Analysis (LTEA) Assay for Fas cell surface death receptor (FAS) using HepaRG (AID 2283447); conditions: mRNA level, 48 h; actives raise or lower the signal
Summary of the method: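 FAS transcript level was measured by TaqMan qRT-PCR against three housekeeping genes after 48 h chemical exposure. Cells were HepaRG, 0.5% DMSO vehicle, with a top concentration of 100 uM and half-log dilutions over eight points, in duplicate.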

[8] = read-out: Fatty acid synthase (Homo sapiens) (UniProt P49327); assay: LTEA_HepaRG_FASN: Life Technologies and Expression Analysis (LTEA) Assay for Fatty Acid Synthase (FASN) using HepaRG (AID 2283448); conditions: mRNA level, 48 h; actives raise or lower the signal;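 as to AC50: differentiated human HepaRG liver cells in serum-free induction medium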
Summary of the method: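 Transcript-level assay: HepaRG liver cells are treated for 48 h across an eight-point range topping at 100 uM, and FASN mRNA, normalized to three housekeeping genes, is compared with DMSO controls in both directions.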

[9] = read-out: Cyclin D2 (CCND2), CCND2 (gene 894); assay: LTEA_HepaRG_CCND2: Life Technologies and Expression Analysis (LTEA) Assay for Cyclin D2 (CCND2) using HepaRG (AID 2283449); conditions: mRNA level, 48 h; actives raise or lower the signal
Summary of the method: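 Read-out is CCND2 mRNA level measured by qRT-PCR in human HepaRG liver cells and normalised to three housekeeping genes. Chemicals were applied for 48 h at up to 100 uM, with gain or loss fitted relative to 0.5% DMSO.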

[10] = read-out: Cyclin Dependent Kinase Inhibitor 1A (CDKN1A), CDKN1A (gene 1026); assay: LTEA_HepaRG_CDKN1A: Life Technologies and Expression Analysis (LTEA) Assay for Cyclin Dependent Kinase Inhibitor 1A (CDKN1A) using HepaRG (AID 2283450); conditions: mRNA level, 48 h; actives raise or lower the signal
Summary of the method: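 HepaRG, 48 h dosing, 8-pt half-log series from 100 uM top, 0.5% DMSO vehicle, duplicates. Readout: TaqMan qRT-PCR of CDKN1A transcript, housekeeping-normalized (ACTB, GAPDH, POLR2A). Up/down curve fit relative to DMSO.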

Measured: AC50

Chain of Fatty acid synthase (Homo sapiens) (P49327 whole entry, looked up): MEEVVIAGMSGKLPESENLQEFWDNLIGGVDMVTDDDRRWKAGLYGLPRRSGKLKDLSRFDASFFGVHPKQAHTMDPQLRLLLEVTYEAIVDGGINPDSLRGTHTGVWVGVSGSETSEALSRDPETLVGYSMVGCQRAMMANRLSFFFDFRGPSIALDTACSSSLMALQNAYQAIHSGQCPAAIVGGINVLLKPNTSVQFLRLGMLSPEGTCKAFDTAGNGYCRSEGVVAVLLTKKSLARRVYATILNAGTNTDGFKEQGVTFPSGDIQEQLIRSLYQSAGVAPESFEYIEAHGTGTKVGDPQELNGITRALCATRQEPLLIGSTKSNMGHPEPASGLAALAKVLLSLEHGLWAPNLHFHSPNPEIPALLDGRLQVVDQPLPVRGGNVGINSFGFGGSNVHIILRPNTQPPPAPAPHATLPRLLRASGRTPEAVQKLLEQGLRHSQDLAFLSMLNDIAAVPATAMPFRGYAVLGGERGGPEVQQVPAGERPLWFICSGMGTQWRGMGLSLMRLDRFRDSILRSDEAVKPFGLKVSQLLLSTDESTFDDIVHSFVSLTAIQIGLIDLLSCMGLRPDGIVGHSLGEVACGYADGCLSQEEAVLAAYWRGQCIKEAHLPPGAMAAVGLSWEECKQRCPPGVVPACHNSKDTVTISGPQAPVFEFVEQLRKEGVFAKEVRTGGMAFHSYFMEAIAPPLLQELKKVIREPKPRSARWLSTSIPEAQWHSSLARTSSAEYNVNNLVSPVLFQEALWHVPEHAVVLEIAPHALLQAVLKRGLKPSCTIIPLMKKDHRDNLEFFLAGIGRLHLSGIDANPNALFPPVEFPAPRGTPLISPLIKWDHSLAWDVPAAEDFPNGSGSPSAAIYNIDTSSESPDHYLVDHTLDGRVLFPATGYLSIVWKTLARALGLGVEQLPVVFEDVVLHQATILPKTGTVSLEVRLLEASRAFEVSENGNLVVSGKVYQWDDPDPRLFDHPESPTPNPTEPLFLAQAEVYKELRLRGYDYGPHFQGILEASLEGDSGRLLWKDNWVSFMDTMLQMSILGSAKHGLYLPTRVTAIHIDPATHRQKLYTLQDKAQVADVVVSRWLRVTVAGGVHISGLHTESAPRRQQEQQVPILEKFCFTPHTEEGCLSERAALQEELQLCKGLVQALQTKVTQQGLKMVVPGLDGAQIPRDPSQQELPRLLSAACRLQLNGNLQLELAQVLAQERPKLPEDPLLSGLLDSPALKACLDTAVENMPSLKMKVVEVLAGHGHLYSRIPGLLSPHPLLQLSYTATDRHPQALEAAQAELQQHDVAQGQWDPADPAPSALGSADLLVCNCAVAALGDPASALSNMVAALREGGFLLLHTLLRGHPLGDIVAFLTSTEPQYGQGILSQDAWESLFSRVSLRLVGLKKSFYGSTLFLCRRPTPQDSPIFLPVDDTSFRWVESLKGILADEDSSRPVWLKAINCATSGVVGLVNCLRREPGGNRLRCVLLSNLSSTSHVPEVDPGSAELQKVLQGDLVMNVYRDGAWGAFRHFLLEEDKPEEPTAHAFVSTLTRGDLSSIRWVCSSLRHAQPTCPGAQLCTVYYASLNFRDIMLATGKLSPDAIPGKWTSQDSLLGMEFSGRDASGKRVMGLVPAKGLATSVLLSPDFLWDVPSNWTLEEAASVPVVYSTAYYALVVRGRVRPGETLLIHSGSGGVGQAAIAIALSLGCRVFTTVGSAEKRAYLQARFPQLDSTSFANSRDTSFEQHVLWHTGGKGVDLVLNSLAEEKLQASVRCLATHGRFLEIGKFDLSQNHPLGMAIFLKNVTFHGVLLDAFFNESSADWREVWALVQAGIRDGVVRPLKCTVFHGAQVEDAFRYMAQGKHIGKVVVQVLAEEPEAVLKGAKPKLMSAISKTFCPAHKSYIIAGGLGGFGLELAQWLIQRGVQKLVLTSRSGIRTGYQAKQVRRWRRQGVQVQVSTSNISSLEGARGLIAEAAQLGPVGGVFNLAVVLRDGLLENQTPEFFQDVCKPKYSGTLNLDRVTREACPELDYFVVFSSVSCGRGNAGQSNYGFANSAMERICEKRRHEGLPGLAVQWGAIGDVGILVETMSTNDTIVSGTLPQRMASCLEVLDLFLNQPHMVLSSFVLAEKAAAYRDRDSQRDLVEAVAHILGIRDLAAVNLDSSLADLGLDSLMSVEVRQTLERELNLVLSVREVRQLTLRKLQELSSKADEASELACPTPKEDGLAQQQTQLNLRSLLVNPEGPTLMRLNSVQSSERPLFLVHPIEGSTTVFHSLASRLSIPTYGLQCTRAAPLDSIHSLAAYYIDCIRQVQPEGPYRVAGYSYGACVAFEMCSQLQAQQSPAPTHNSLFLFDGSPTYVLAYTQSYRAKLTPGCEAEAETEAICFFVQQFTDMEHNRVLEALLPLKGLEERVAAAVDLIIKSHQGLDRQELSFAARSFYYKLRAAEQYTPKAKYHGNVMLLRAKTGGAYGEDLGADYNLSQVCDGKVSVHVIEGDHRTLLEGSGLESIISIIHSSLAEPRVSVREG

NC(=O)c1nc(-c2cccc(-c3cc(F)ccc3OCC(F)(F)C(F)(F)F)c2)n[nH]1
active: [8] 79 µM
inactive: all other assays above

c1ccc2n[nH]nc2c1
inactive: [7] | [8] | [9] | [10]

CCCCCCCCOC(=O)c1cc(O)c(O)c(O)c1
active: [3] 5 µM | [6] 2.44 µM
not listed: [1]
inactive: all other assays above

CCCCCCCCOc1ccc(C(=O)c2ccccc2)c(O)c1
inactive: [7] | [8] | [9] | [10]

CCCCCCCC[Si](OCC)(OCC)OCC
not listed: [1] | [4] | [5]
inactive: all other assays above

C[C@]12CC[C@@H]3c4ccc(O)cc4CC[C@H]3[C@@H]1CCC2=O
active: [6] 0.849 µM
inactive: [7] | [8] | [9] | [10]

Cc1oc2c(NC(=O)c3c(Cl)cccc3Cl)cccc2c1C(C)(C)O
active: [3] 2.53 µM | [8] 31.2 µM
inactive: [2] | [6] | [7] | [10]

CC(C)(C)c1cc(/C=C2\SC(N)=NC2=O)cc(C(C)(C)C)c1O
active: [3] 0.866 µM | [6] 0.897 µM | [8] 12.2 µM | [10] 22.2 µM
not listed: [1]
inactive: all other assays above

CC(C)(C)c1csc(-c2cc3cc(OCc4ccccc4CC(=O)O)ccc3o2)n1
active: [8] 84 µM
inactive: [7] | [9] | [10]

O=C(Nc1ccc(Cl)cc1)Nc1ccc(Cl)c(Cl)c1
active: [3] 0.417 µM | [6] 0.318 µM | [7] 23.1 µM | [8] 17.5 µM
not listed: [9]
inactive: all other assays above

CN1C(=O)N(c2ccccc2Br)Cc2cnc(Nc3ccc4c(c3)OCC(CO)O4)nc21 (centres undefined)
inactive: [2] | [4] | [9] | [10]
active: [3] 0.679 µM | [5] 0.326 µM | [6] 0.661 µM | [7] 90.4 µM | [8] 78.3 µM

CCCCCCCCCCCC[N+](C)(C)C
inactive: [2] | [3] | [6] | [9]
active: [7] 82.5 µM | [8] 80.9 µM | [10] 82 µM

Cc1c2ccccc2c(C)c2c1ccc1ccccc12
active: [5] 0.657 µM | [7] 66.1 µM | [8] 51 µM | [10] 35.1 µM
inactive: all other assays above

O=C1c2ccccc2C(=O)N1CCc1noc(-c2ccc(CN3CCCCCC3)s2)n1
inactive: [6] | [7] | [8] | [9] | [10]

O=C(O)Cn1c(=O)n(Cc2ccc(Br)cc2F)c(=O)c2ccc(Cl)cc21
active: [6] 73.3 µM
inactive: all other assays above

Clc1ccccc1C(c1ccccc1)(c1ccccc1)n1ccnc1
inactive: [7] | [9]
active: [2] 0.0502 µM | [3] 0.0401 µM | [4] 0.244 µM | [5] 0.41 µM | [6] 0.00734 µM | [8] 23.1 µM | [10] 91.2 µM

Oc1ccc2ccccc2c1
active: [1] 76.7 µM
not listed: [4] | [5]
inactive: all other assays above

Oc1ccccc1
inactive: [7] | [8] | [9] | [10]
